An excerpt weighted towards active compounds, which were near 19% of everything screened.
DT40 TDP1 no CPT: qHTS for Inhibitors of human tyrosyl-DNA phosphodiesterase 1 (TDP1): qHTS in cells in absence of CPT; AID 686978, 2013; DT40 Tdp1-/- hTDP1 cells, no CPT, ATP luminescence, 48 h; hit rate 15% among 420,000; Potency, µM (series often up to 46.2 µM), inactives show at the top dose activity change, negative = growth inhibition, actives largely listed as inhibitors; note: potency is the fitted concentration of half-maximal effect; nearly all actives have a fitted effect of over 55% in size
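No-CPT arm: Tdp1-/-;hTDP1 DT40 cells (400/well) plus compounds, incubated ≥48 hr at 37 °C. Readout CellTiter-Glo luminescence.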
DT40 TDP1 CPT: qHTS for Inhibitors of human tyrosyl-DNA phosphodiesterase 1 (TDP1): qHTS in cells in presence of CPT | chicken DT40 Tdp1-/-;hTDP1 cells + 20 nM CPT, ATP luminescence, 48 h | Potency, µM (series often up to 46.2 µM), for inactives: at the top dose activity change, negative = growth inhibition, usual class: inhibitors | hit rate 12% among 420,000 | AID 686979, 2013; note: potency is the fitted concentration of half-maximal effect; nearly all actives have a fitted effect of over 55% in size
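Chicken DT40 Tdp1-/- cells complemented with human TDP1, 400 cells/well, exposed to compounds plus 20 nM camptothecin for at least 48 h at 37 C; viability read as ATP content by CellTiter-Glo luminescence.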
HT1080-NT tox: qHTS for induction of synthetic lethality in tumor cells producing 2HG: qHTS for the HT-1080-NT fibrosarcoma cell line. HT-1080-NT fibrosarcoma viability, CellTiter-Glo ATP luminescence, 48 h. Potency, µM (series often up to 46.1 µM), inactives show at the top dose activity, negative = less viability, most hits filed as cytotoxic. hit rate 1.6% among 360,000;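 note: NT is the 2HG producing partner of a matched IDH1 knockdown line; potency is the fitted concentration of half-maximal effect; 0% = DMSO-treated cells and -100% = media-only wells without cells; nearly all actives have a fitted effect of over 55% in size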
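Toxicity toward the 2HG-producing NT line was scored as %Activity, normalised to DMSO and no-cell wells, from CellTiter-Glo luminescence after 48 hours' treatment.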
IL1B secr inh: qHTS for Inhibitors of Inflammasome Signaling: IL-1-beta AlphaLISA Primary Screen; THP-1 LPS/ATP IL-1B secretion, AlphaLISA, 16 h; hits give low values; hit rate 4.7% among 360,000; AID 743279, 2014; activity change, % at 57.5 µM; in the data active = activity change below about -50%; inconclusive = mostly about -30% to -49%
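THP-1 cells pretreated 1 hr with compounds (up to 57.5 uM final), then stimulated with LPS (250 ng/mL final) plus ATP (1.25 mM final); secreted IL-1B measured by AlphaLISA after 16 hr, decreased signal indicating inhibition.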
HT1080 IDH1KD tx: qHTS for induction of synthetic lethality in tumor cells producing 2HG: qHTS for the HT-1080-IDH1KD cell line. Potency, µM (titrated, usually from 46.1 µM), without a hit: at the top dose activity, negative = toxicity, hits mostly cytotoxic. hit rate 2% among 360,000. HT-1080 IDH1 knockdown viability, ATP luminescence, 48 h. AID 686971, 2013;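 note: potency is the fitted concentration of half-maximal effect; 0% = DMSO wells and -100% = cell-free medium wells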
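% activity derives from luminescence (CellTiter-Glo), normalised to DMSO and no-cell wells. HT-1080-IDH1KD cells, 750/well, had 48 h compound exposure at 37 °C.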
ELG1 DNA repair: qHTS screen for small molecules that inhibit ELG1-dependent DNA repair in human embryonic kidney (HEK293T) cells expressing luciferase-tagged ELG1; hit rate 2.3% among 330,000; Potency, µM (series often up to 46.1 µM), for the others: at the top dose activity change, negative = inhibition, hits mostly inhibitors; HEK293T ELG1-luciferase reporter, luminescence, 16 h; DNA damage induced by 5-fluorouridine; note: potency is the fitted concentration of half-maximal effect; nearly all actives have a fitted effect of over 55% in size
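Cells (2,000 per well) received 5-fluorouridine plus test compound or DMSO and were incubated 16 hr at 37 °C, 5% CO2. Luciferase activity was read by luminescence 30 min after ONE-Glo addition; signal suppression marked inhibition of damage-induced ELG1 function.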
* hit, by the source's call; ? = inconclusive; / = not tested or not shown. Unless noted, calls come from the whole dose curve; as a rule, active = well fitted curve in the direction sought with a large enough effect; inconclusive = small, poorly fitted or top-dose-only effect, or another doubt; inactive = no such curve, though single readings can be large; an effect the other way counts as inactive or inconclusive. Unless noted, % is set by controls: 0 for no effect and ±100 for the full control effect.

SMILES	DT40 TDP1 no CPT	DT40 TDP1 CPT	HT1080-NT tox	IL1B secr inh	HT1080 IDH1KD tx	ELG1 DNA repair
Cc1cc(C)nc(N2Cc3ccccc3C2=N)n1	23µM*	?	-1%	-17	-23%	-10%
CN1C(=O)/C(=C\c2ccc(N3CCCCCC3)cc2)C(=O)NC1=S	?	?	15%	-7	8%	-4%
COc1ccc(-c2nc3ccccc3c(=O)n2-c2nccs2)cc1	?	?	-3%	0	0%	4%
Nc1c2c(nc3sc4c(c13)CCCC4)CCCCC2	18µM*	?	-11%	-18	-19%	?
Cc1ccc(/C=C2\C(=O)NC(=O)N(Cc3ccccc3Cl)C2=O)o1	?	?	-3%	25	2%	?
Cc1ccc(C2=NCC(=O)Nc3ccc(Br)cc32)cc1	?	0%	-13%	25	-18%	19%
CCN(CC)CCO[C@H]1CC[C@@]2(C)C(=CC[C@@H]3[C@@H]2CC[C@]2(C)C(=O)CC[C@@H]32)C1	2.7µM*	24µM*	/	/	/	/
Cc1ncc(CO)c2c1Oc1nc(-c3ccccc3Cl)nc(SCc3ccccc3F)c1C2	15µM*	15µM*	/	/	/	/
Cn1c(=O)oc2cc(S(=O)(=O)NCCC(=O)NCCc3ccc(Cl)cc3)ccc21	-26%	?	?	30	-18%	-11%
Cc1nc2c(=O)n(C)c(=O)nc-2n(C)n1	0.52µM*	0.41µM*	2.6µM*	-100*	1.3µM*	1.8µM*
c1ccc2c(CCN3CCCCC3)c[nH]c2c1	0%	-14%	-13%	-12	?	/
Nc1ccc(C2(c3ccc(N)cc3)CN3CCC2CC3)cc1	13µM*	18µM*	6%	4	11%	0%
Cn1c(O)c(/C=N/Nc2ccccc2)c(=O)n(C)c1=O	-7%	22%	8.2µM*	-14	7.3µM*	?
COc1ccc(CNCCc2c[nH]c3ccccc23)c(OC)c1OC	12µM*	16µM*	-2%	-58*	?	-17%
COC(=O)C1=C(c2ccc(F)cc2F)C[C@@H]2CC[C@H]1N2C(=O)NCCOc1ccccc1Cl	?	?	-1%	-19	10%	-4%
NCC(CC(=O)O)c1ccc(Cl)s1 (configuration not stated)	-1%	11%	/	/	/	/
Nc1cc(SCc2ccc(Cl)cc2Cl)ncn1	?	-7%	-19%	-27	-17%	/
COc1ccc(/C=C2\C(=O)NC(=S)N(C)C2=O)cc1C	-2%	2%	-4%	-1	-6%	-8%
Cc1cc2c(cc(C(=O)N3CCC(C(=O)NC4CCCC4)CC3)n2Cc2c(F)cccc2Cl)o1	23µM*	18µM*	1%	18	3%	23µM*
ClCCN(CCCl)c1ccc(/C=C/c2sc3ccccc3[n+]2CCCCI)cc1	2.5µM*	3.2µM*	/	/	/	/
CSCCC(c1nnnn1-c1c(C)cccc1C)N1CCC2(CC1)C(=O)NCN2c1ccccc1 (configuration not stated)	?	23µM*	?	?	?	/
Cc1nc2ccc(Nc3nc4cc(S(=O)(=O)N5CCOCC5)ccc4o3)cc2s1	18µM*	16µM*	-5%	-4	-3%	-1%
CC(C)(C)n1nnnc1C(C1CC1)N1CCC(n2c(=O)[nH]c3ccccc32)CC1 (configuration not stated)	?	?	?	-7	24%	/
Cc1[nH]c2c(Cl)cccc2c(=O)c1CN1CCCCCC1	-16%	?	11%	0	13%	16%
c1ccc(NC2=NCCCS2)cc1	19%	-10%	0%	0	0%	5%
SMILES	DT40 TDP1 no CPT	DT40 TDP1 CPT	HT1080-NT tox	IL1B secr inh	HT1080 IDH1KD tx	ELG1 DNA repair
O=C1NC(=O)C(=Cc2ccc(OCCOc3ccc([N+](=O)[O-])cc3)cc2)C(=O)N1	?	?	3%	-59*	3%	7%
Cc1ccccc1CN1CCCN(Cc2ccc(Cl)cc2)S1(=O)=O	-17%	2%	-14%	-14	-4%	-7%
COc1ccc([C@H]2C[C@H](O)[C@@H](n3cc(COC(=O)c4ccccc4)nn3)CN2Cc2cccs2)cc1	?	-2%	0%	-7	1%	/
CSCCC(c1nnnn1Cc1ccccc1)N1CCC2(CC1)C(=O)NCN2c1ccccc1 (configuration not stated)	21µM*	15µM*	?	0	-18%	/
CC1CCCCN1CC(O)c1c[nH]c2ccccc12 (configuration not stated)	0%	10%	8%	-8	5%	0%
Cc1ccc(C(=O)Nc2c(C(=O)Nc3ccc(C)c(C)c3)sc3nc(C)cc(C)c23)cc1	18µM*	?	/	/	/	/
CC(C)(C)n1ncc2c(=O)n(Cc3cccc(Cn4cnc5c(cnn5C(C)(C)C)c4=O)c3F)cnc21	/	/	/	/	/	8.2µM*
CCc1ccc(N2C(=O)NC(=O)/C(=C\c3cccn3CCOc3ccc(C(C)C)cc3)C2=O)cc1	16µM*	21µM*	15%	-22	20%	?
O=C(Nc1ccc2nc(-c3cccs3)c(-c3cccs3)nc2c1)N1CCCCC1	11µM*	8.9µM*	/	/	/	/
COc1ccc(C)cc1NC(=O)N(Cc1ccc2c(c1)OCO2)C1CCN(Cc2ccccc2)CC1	5.2µM*	?	/	/	/	/
O=C(CCCCCn1c(=S)[nH]c2ccccc2c1=O)N1CCC2(CC1)OCCO2	-21%	-28%	5%	22	4%	?
